Experimental findings from the supplement of paper PMC9694430 are described below.

What all share (test): thermal shift delta Tm vs DMSO control; higher = stronger stabilization (binding)
What all share (conditions): 12.5 µM; protein concentration 2 µM

Experiment [1] has as its system LOC_OS01G57100-cb003. The procedure, abridged:
(§1)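 Heating from 25°C to 95°C at 0.05°C/s, fluorescence was recorded for 19.5 μl wells of 2 μM E. coli-expressed, purified rice kinase domain in 100 mM potassium phosphate pH 7.5, 150 mM NaCl, 10% glycerol and 5 × SYPRO Orange with compound in DMSO. Boltzmann fits gave melting temperatures for this differential scanning fluorimetry assay. The shift reported is the mean of three replicates against the DMSO-only protein.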

Experiment [2] deals with LOC_OS01G60330-cb001. The procedure, abridged:
as §1

Experiment [3] deals with LOC_OS01G60700-cb002. The method in brief: as §1
The subject of experiment [4] is LOC_OS01G63280-cb003. The procedure, abridged: as §1
Experiment [5] concerns LOC_OS01G67340-cb003. The procedure, abridged:
as §1

Experiment [6] deals with LOC_OS01G70970-cb002. The method in brief:
as §1

In experiment [7] the test system is LOC_OS02G07810-cb001. The procedure, abridged: as §1
Experiment [8] concerns LOC_OS02G08530-cb003. The procedure, abridged:
as §1

Experiment [9] deals with LOC_OS02G14120-cb001. The method in brief:
as §1

Experiment [10] concerns LOC_OS02G17970-cb001. The method in brief:
as §1

In experiment [11] the test system is LOC_OS02G45750-cb003. The procedure, abridged: as §1
The subject of experiment [12] is LOC_OS02G54510-cb004. The procedure, abridged:
as §1

Experiment [13] concerns LOC_OS03G04050-cb001. The method in brief: as §1
Experiment [14] deals with LOC_OS03G12390-cb001. The procedure, abridged:
as §1

Experiment [15] has as its system LOC_OS03G27990-cb004. The method in brief: as §1
Experiment [16] deals with LOC_OS03G50450-cb001. The method in brief: as §1
Experiment [17] concerns LOC_OS03G50810-cb003. The procedure, abridged: as §1
The subject of experiment [18] is LOC_OS04G35114-cb001. The method in brief:
as §1

Experiment [19] concerns T1, LOC_OS04G38480-cb003.
T1 sequence (whole entry): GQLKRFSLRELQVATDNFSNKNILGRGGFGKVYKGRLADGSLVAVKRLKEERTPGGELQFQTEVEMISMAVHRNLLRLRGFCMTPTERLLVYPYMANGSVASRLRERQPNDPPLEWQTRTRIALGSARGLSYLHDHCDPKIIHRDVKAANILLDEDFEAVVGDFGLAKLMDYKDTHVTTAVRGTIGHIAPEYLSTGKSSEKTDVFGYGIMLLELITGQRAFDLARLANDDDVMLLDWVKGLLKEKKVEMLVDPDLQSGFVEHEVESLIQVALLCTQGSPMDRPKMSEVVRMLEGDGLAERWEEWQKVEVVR
The procedure, abridged: as §1

Experiment [20] deals with T2, LOC_OS04G41100-cb001.
T2 sequence (whole entry): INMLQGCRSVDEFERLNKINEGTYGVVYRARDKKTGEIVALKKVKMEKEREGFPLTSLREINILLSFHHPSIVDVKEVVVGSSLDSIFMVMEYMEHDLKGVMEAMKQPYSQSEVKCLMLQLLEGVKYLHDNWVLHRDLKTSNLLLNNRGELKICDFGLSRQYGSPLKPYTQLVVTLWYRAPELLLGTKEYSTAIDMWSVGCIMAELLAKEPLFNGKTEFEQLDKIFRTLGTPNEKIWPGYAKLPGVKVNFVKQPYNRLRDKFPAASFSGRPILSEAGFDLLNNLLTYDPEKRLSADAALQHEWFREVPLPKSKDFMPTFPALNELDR
The procedure, abridged: as §1
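Also: purified Escherichia coli-expressed rice kinase domain construct.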

Take `CCNc1nc(Nc2cc(F)c(C(=O)N3CCOCC3)cc2OC)ncc1C(F)(F)F`: the “thermal shift delta Tm” value in [1] was determined as 0.61 °C; in experiment [2], 1.21 °C; in [3], 0.71 °C; in experiment [4], 0.15 °C; in [5], 0.32 °C; in experiment [6], 0.73 °C. Further, the “thermal shift delta Tm” value was -0.04 °C in [7]; 1.3 °C in experiment [8]; 0.5 °C in [9]; 0.54 °C in experiment [10]; 1.06 °C in experiment [11]; 0.23 °C in [12]. Besides, the “thermal shift delta Tm” value turned out to be 0.41 °C in [13]; 0.25 °C in [14]; 0.28 °C in experiment [15]; 0.95 °C in experiment [16]; 0.82 °C in experiment [17]; 1.17 °C in experiment [18]. In addition, the results for the “thermal shift delta Tm” value in experiment [19] and in experiment [20] were 1.15 °C and 0.43 °C, respectively.
As for `CCc1cccc(CC)c1NC(=O)N1Cc2[nH]nc(NC(=O)c3ccc(N4CCN(C)CC4)cc3)c2C1`, the “thermal shift delta Tm” value in experiment [1] was 0.59 °C; in experiment [2], 0.73 °C; in experiment [3] it was 0.44 °C; in [4], 0.43 °C; in [5] it was -0.29 °C; in experiment [6], 0.21 °C. The “thermal shift delta Tm” value in experiment [7] was determined as 0.66 °C; in [8], 0.96 °C; in [9] it was 4.48 °C; in experiment [10], 0.32 °C; in experiment [11] it was 2.47 °C; in experiment [12] it was 0.46 °C. In addition, the “thermal shift delta Tm” value in experiment [13] was found to be 0.29 °C; in experiment [14], 4.75 °C; in [15], 0.09 °C; in experiment [16] it was 0.27 °C; in experiment [17], 2.53 °C; in experiment [18], 4.67 °C. For the same compound, the results for the “thermal shift delta Tm” value in [19] and in experiment [20] were 0.61 °C and 0.62 °C, respectively.
Consider `CN1CC(O)C2=C/C(=N/NC(N)=O)C(=O)C=C21` (stereo not given) [Carbazochrome], for which the “thermal shift delta Tm” value in [1] was -0.08 °C; in [2] it was 0.07 °C; in experiment [3] it was 0.11 °C; in experiment [4], -0.22 °C; in experiment [5], -0.39 °C; in experiment [6] it was 0.31 °C. In addition, the “thermal shift delta Tm” value was -0.8 °C in experiment [7]; 0.45 °C in experiment [8]; 0.37 °C in experiment [9]; -0.48 °C in experiment [10]; 0.38 °C in experiment [11]; 0.29 °C in [12]. The “thermal shift delta Tm” value was 0.65 °C in experiment [13]; 0.05 °C in [14]; 0.64 °C in experiment [15]; 0.96 °C in experiment [16]; 0.41 °C in experiment [17]; -0.02 °C in experiment [18]. For the same compound, the “thermal shift delta Tm” value stood at 0.38 °C in [19] and 0.2 °C in experiment [20].
Turning to `COc1c(C)c(C(=O)c2ccc(N)c(C(=O)O)c2)n2ccccc12`, the “thermal shift delta Tm” value in experiment [1] is 1.57 °C; in [2], 0.95 °C; in experiment [3] it was 1.12 °C; in experiment [4], -0.1 °C; in experiment [5] it was -0.08 °C; in [6], 0.36 °C. Moreover, the “thermal shift delta Tm” value in experiment [7] was 0.92 °C; in [8], 0.95 °C; in experiment [9] it was -0.55 °C; in [10] it was 1.28 °C; in experiment [11], 0.38 °C; in experiment [12], 0.3 °C. Besides, the “thermal shift delta Tm” value in experiment [13] is 0.46 °C; in experiment [14] it was -0.07 °C; in experiment [15] it was 0.21 °C; in [16], 0.58 °C; in [17], 0.22 °C; in [18] it was 0.79 °C. Also, the “thermal shift delta Tm” value in experiment [19] was determined as 0.31 °C; in experiment [20], 0.29 °C.
Take `C=CC(=O)Nc1ccc2ncnc(Nc3cccc(Br)c3)c2c1`: the “thermal shift delta Tm” value is 0.86 °C in experiment [1]; 0.41 °C in experiment [2]; 0.96 °C in [3]; -0.32 °C in [4]; -0.12 °C in experiment [5]; 0.22 °C in experiment [6]. Besides, the “thermal shift delta Tm” value in experiment [7] is 0.8 °C; in [8], 0.61 °C; in [9], -0.18 °C; in [10] it was 0.66 °C; in [11], 0.51 °C; in experiment [12], 0.24 °C. In addition, the “thermal shift delta Tm” value is 0.68 °C in [13]; -0.11 °C in experiment [14]; 0.2 °C in experiment [15]; 0.37 °C in experiment [16]; 0.27 °C in experiment [17]; 0.79 °C in [18]. In addition, the “thermal shift delta Tm” value is 0.18 °C in experiment [19] and 0.35 °C in experiment [20].
In the case of `NC[C@@](O)(c1ccc(Cl)cc1)c1ccc(-c2cn[nH]c2)cc1`, the “thermal shift delta Tm” value was 2.29 °C in [1]; 1.43 °C in experiment [2]; 1.37 °C in experiment [3]; 0.56 °C in experiment [4]; 0.77 °C in experiment [5]; 0.29 °C in experiment [6]. Also, the “thermal shift delta Tm” value in experiment [7] was 0.52 °C; in experiment [8], 0.75 °C; in [9] it was 1.05 °C; in [10] it was 0.63 °C; in experiment [11], 1.24 °C; in experiment [12] it was 0.3 °C. Moreover, the “thermal shift delta Tm” value is 0.31 °C in experiment [13]; 0.49 °C in experiment [14]; 0.56 °C in experiment [15]; 0.8 °C in experiment [16]; 0.36 °C in experiment [17]; 1.05 °C in [18]. Moreover, the entries for the “thermal shift delta Tm” value in experiment [19] and in experiment [20] were 1.51 °C and 0.81 °C, respectively.
